We go through eight molecules from PubChem BioAssay.

The subject of assay [1] is Wnt5a (protein binding on small-molecule microarray). Description: small molecules binding Wnt5a protein – biophysical, small-molecule microarray, 635/667 nm fluorescence, primary screen (AID 1142).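 Further: fluorescence read at 667 nm with signal to noise per printed feature.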 To be noted: 635 nm fluorescence, higher = more signal.
Assay [2] in a line: ATP-based viability of Huh7 replicon cells – cell-based, CellTiter-Glo luminescence, basal, 48 h, cytotoxicity control for HCV replication inhibitor project, primary screen (AID 1143).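 Further: Huh7 hepatoma cells carrying a hepatitis C replication reporter with no stimulus; test concentration not given here.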 To be noted: higher = more signal, called active from +8 up or from −8 down. Background: A replicon is a self-replicating genome or part of one, used to study replication in cells.
A short description of assay [3]: basal CRE-LacZ reporter activity in PC12 – cell-based, unstimulated, primary screen (AID 1145). To be noted: no forskolin, luminescence, 4.5 h, higher = more signal, called active from +8 up or from −8 down.
Assay [4] is described as follows: forskolin-driven CRE-LacZ activity in PC12 – cell-based, CRE-LacZ reporter, forskolin-stimulated, primary screen (AID 1146).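 Further: PC12 cells with 6xCRE LacZ reporter stimulated by forskolin 10 µM; beta-galactosidase reporter signal reflecting CREB driven transcription.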 To be noted: luminescence, 4.5 h, higher = more signal, called active from +8 up or from −8 down.
The target of assay [5] is Streptavidin (Streptomyces avidinii) (UniProt P22629). In words: compounds binding control protein streptavidin – biophysical, small-molecule microarray, 635/667 nm fluorescence, artefact control for SMM compound annotation, primary screen (AID 1147).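 Further: signal reflects streptavidin binding to arrayed compounds as a control protein.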 To be noted: higher = more signal.
The nature of assay [6]: probe aInhba binding on compound microarray – biochemical, small-molecule microarray, 635/667 nm fluorescence, primary screen (AID 1148).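 Further: score merges 667nm spot fluorescence with signal-to-noise for antibody binding to printed compounds.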 The settings on record: higher = more signal.
For assay [7], the target named is Torsin-1A (Homo sapiens) (UniProt O14656). In words: TOR1A wild-type binding on microarray – cell lysate, small-molecule microarray, lysate, 635/667 nm, primary screen (AID 1149). To be noted: COS7 hTOR1A-WT lysate, 635 nm fluorescence, higher = more signal.
Assay [8] shares this target. Description: torsin A mutant lysate binding on microarrays – cell lysate, small-molecule microarray, COS7 lysate, 635/667 nm fluorescence, primary screen (AID 1150).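 Further: score pools 667 nm emission and signal to noise measuring lysate protein binding.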 To be noted: COS7 hTOR1A mutant lysate, 635 nm fluorescence, higher = more signal.
The test system of assay [9] is Sonic hedgehog protein (Shh). Description: Sonic hedgehog microarray binding compounds – biochemical, small-molecule microarray, 635/667 nm fluorescence, primary screen (AID 1151).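 Further: Shh protein binding to compounds spotted on small-molecule microarray slides; score combines spot fluorescence intensity with signal-to-noise across triplicate slides.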 The settings on record: 635 nm fluorescence, higher = more signal.
The nature of assay [10]: optical density shifts of acrAB sulA E. coli – strain DRC41, OD650, 48 h, E. coli filamentation inducer project, primary screen (AID 1152).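 Further: E. coli MC1000 strain DRC41 lacking acrAB efflux pump and sulA.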 The settings on record: higher = more signal, called active from +8 up or from −8 down.
Assay [11] can be described thus: probe aLefty1 binding on compound microarray – biochemical, small-molecule microarray, 635/667 nm fluorescence, primary screen (AID 1153).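 Further: score merges spot fluorescence with signal-to-noise ratio from the scanned slide images.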 The settings on record: higher = more signal.
A short description of assay [12]: plasmodial surface anion channel blockers, osmotic lysis – cell-based, P. falciparum Indochina, OD700, 1 h, primary screen (AID 1154). To be noted: P. falciparum Indochina infected RBC osmotic lysis, higher = more signal, called active from +8 up or from −8 down.
Assay [13] is described as follows: plasmodial surface anion channel blockers, osmotic lysis – cell-based, P. falciparum Indochina, OD700, 2 h, primary screen (AID 1155).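 Further: lysis reports solute entry through the parasite surface anion channel PSAC.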 To be noted: P. falciparum Indochina infected erythrocytes, higher = more signal, called active from +8 up or from −8 down.
Assay [14] can be described thus: changes in parasitized red cell lysis, either direction – P. falciparum Indochina, OD700, 3 h, PSAC antagonist project, primary screen (AID 1156). The settings on record: P. falciparum-infected erythrocytes, osmotic lysis, higher = more signal, called active from +8 up or from −8 down.
Assay [15] in a line: plasmodial surface anion channel blockers, osmotic lysis – cell-based, P. falciparum Indochina, OD700, 18 h, primary screen (AID 1157). The settings on record: P. falciparum Indochina infected erythrocytes, osmotic lysis OD700, 18 h; higher = more signal, called active from +8 up or from −8 down.
Assay [16] can be described thus: S6 kinase pathway phospho-S6 level changes – cell-based, A549, cytoblot, luminescence, serum-stimulated, primary screen (AID 1158).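 Further: serum-stimulated A549 lung adenocarcinoma cells; signal is phosphorylated S6 detected by cytoblot immunostaining with HRP secondary.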 The settings on record: 5 h, higher = more signal.
Assay [17] addresses NADPH oxidase 2 (Homo sapiens) (UniProt P04839). Description: compounds shifting NOX2 Amplex Red fluorescence – cell-based, HEK293-NOX2, PMA-stimulated, NOX inhibitor project, primary screen (AID 1159). Further: test concentration not given here. To be noted: 45 min, higher = more signal, called active from +8 up or from −8 down.
For assay [18], the target named is NADPH oxidase 4 (Homo sapiens) (UniProt Q9NPH5). Description: compounds shifting NOX4 Amplex Red fluorescence – cell-based, HEK293-NOX4, tetracycline-induced, NOX inhibitor project, primary screen (AID 1160). To be noted: HEK293-NOX4, Amplex Red H2O2 fluorescence, 45 min; higher = more signal, called active from +8 up or from −8 down.
Assay [19] concerns the target NADPH oxidase 5 (Homo sapiens) (UniProt Q96PH1). In words: compounds shifting NOX5 Amplex Red fluorescence – cell-based, HEK293-NOX5, NOX inhibitor project, primary screen (AID 1161). To be noted: HEK293-NOX5, ionomycin, 45 min, higher = more signal.
Assay [20] can be described thus: compound effects on lung adenocarcinoma cell viability – A549, calcein-AM fluorescence, 48 h, basal, profiling panel (AID 1162). Further: test concentration not given here. The settings on record: higher = more signal.

Activity calls are given as the source filed them.

Sequence of NADPH oxidase 4 (Homo sapiens) (Q9NPH5 whole entry, looked up): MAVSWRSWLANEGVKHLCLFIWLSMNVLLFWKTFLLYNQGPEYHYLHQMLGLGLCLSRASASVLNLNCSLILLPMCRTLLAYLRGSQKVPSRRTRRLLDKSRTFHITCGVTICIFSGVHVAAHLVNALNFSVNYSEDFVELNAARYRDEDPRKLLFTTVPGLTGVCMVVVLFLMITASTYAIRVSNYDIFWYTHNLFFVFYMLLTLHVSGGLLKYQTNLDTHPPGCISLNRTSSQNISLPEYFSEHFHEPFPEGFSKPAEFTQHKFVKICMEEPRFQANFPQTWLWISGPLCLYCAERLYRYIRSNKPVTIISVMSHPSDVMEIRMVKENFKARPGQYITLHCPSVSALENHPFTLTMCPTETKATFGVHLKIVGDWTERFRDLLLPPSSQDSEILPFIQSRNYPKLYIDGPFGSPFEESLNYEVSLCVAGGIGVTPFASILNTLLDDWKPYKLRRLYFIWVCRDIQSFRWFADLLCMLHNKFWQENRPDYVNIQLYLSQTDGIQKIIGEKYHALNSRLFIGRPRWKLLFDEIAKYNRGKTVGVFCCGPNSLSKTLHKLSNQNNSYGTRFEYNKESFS
Sequence of NADPH oxidase 5 (Homo sapiens) (Q96PH1 whole entry, looked up): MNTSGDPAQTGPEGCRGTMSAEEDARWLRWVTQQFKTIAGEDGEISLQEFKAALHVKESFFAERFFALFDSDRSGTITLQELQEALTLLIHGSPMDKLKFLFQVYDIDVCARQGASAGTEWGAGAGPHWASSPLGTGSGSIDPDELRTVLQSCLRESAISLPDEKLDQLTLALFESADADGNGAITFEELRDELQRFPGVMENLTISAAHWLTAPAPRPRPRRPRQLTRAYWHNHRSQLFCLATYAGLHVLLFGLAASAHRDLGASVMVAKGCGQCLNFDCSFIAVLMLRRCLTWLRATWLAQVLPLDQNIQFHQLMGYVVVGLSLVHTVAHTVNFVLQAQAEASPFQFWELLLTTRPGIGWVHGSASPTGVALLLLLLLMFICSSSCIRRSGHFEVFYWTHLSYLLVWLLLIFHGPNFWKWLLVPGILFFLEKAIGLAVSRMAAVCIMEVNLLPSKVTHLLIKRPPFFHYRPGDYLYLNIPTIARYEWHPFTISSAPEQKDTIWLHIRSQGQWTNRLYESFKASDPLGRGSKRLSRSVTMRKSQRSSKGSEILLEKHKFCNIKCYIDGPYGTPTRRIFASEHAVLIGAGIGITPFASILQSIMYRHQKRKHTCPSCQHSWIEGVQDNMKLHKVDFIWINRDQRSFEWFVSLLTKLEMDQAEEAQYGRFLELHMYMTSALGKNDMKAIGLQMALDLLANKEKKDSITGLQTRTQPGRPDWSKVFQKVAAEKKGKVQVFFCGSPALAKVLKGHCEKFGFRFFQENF
Sequence of Streptavidin (Streptomyces avidinii) (P22629 whole entry, looked up): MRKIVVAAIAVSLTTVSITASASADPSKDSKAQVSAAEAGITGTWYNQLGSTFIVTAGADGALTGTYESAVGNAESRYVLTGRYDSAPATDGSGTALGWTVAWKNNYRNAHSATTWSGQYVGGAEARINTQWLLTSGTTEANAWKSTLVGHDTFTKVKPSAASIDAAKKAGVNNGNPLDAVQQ
Sequence of Torsin-1A (Homo sapiens) (O14656 whole entry, looked up): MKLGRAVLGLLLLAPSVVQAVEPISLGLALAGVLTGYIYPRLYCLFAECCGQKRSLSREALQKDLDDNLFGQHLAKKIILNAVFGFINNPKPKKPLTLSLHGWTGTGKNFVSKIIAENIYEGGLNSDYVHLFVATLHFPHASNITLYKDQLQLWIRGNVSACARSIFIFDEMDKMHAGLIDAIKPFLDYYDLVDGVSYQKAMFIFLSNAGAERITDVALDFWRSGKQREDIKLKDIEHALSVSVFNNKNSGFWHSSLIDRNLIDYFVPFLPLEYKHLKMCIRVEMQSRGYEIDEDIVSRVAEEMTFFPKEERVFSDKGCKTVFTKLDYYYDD
Sequence of NADPH oxidase 2 (Homo sapiens) (P04839 whole entry, looked up): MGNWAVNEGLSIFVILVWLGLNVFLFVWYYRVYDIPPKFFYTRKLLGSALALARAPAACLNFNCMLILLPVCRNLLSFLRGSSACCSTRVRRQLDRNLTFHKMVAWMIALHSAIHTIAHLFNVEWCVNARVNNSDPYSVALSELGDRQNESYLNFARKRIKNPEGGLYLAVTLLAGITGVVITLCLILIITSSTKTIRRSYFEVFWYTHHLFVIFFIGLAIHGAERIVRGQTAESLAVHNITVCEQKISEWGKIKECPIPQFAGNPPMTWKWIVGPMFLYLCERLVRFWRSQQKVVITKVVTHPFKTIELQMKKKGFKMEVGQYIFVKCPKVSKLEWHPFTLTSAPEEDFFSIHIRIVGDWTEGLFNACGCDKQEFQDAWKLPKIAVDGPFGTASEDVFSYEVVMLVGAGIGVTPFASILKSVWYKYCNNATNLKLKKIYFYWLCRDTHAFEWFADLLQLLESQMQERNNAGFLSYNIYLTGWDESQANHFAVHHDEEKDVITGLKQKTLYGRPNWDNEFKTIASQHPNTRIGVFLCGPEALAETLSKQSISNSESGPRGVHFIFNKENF

`C[N+](C)(C)CCCCNC(=O)[C@@H]1C[C@@H]2C(=O)NCC(=O)N2[C@@H]1c1cccc(OCCO)c1`: the composite z-score in [1] was found to be 0.857; in assay [5], 0.461; in assay [6], 0.124; with Torsin-1A (Homo sapiens) [7] it was 1.87; in the assay with Torsin-1A (Homo sapiens) [8], 1.1; in assay [9], 2.16. The same molecule returned a composite z-score in assay [11] of -0.221. In addition, the z-score in [2] is -1.08 (inactive); in assay [3], -0.939 (inactive); in assay [4], -0.689 (inactive); in [10], 1.78 (inactive); in assay [12] it was 2.68 (inactive); in assay [13] it was -1.12 (inactive). Further, the z-score in [14] is -2.75 (inactive); in assay [15] it was -1.98 (inactive); in [16], 0.855; in assay [17] it was -1.42 (inactive); in [18] it was -0.57 (inactive); in [19], 0.766. Moreover, the z-score in assay [20] is 1.59.

Consider `CCOC(=O)C[C@H]1[C@H](OC(=O)c2ccc(-c3ccccc3)cc2)[C@@H](NC(=O)c2ccccc2)c2cc(OCCCO)ccc2N1C(=O)c1ccccc1`, for which the composite z-score in [1] is 0.15; in assay [5] it was 0.0439; in assay [6], 0.105; with Torsin-1A (Homo sapiens) [7], 0.217; in the assay with Torsin-1A (Homo sapiens) [8] it was 0.792; in assay [9], 0.082. In [11], this molecule returned a composite z-score of 0.167. Further, the z-score was -2.94 (inactive) in assay [2]; 0.251 (inactive) in assay [3]; -0.843 (inactive) in [4]; 2.36 (inactive) in assay [10]; 0.788 (inactive) in [12]; -0.846 (inactive) in assay [13]. Moreover, the z-score was -0.0889 (inactive) in assay [14]; -1.09 (inactive) in assay [15]; 1.58 in assay [16]; 2.09 (inactive) in assay [17]; 1.32 (inactive) in assay [18]; 3.5 in assay [19]. In [20], the z-score is 0.769.

For `CC(C)(C)OC(=O)CC[C@@]12N=C(c3ccc(OCCCO)cc3)O[C@@H]1c1ccccc1N(Cc1ccccc1)C2=O`, the composite z-score in assay [1] is 0.215; in [5], -0.0873; in [6], 0.222; with Torsin-1A (Homo sapiens) [7], 0.488; with Torsin-1A (Homo sapiens) [8] it was 0.516; in assay [9] it was 0.657. For the same molecule, the composite z-score in assay [11] was found to be 0.659. Also, the z-score in [2] is -4.37 (inactive); in assay [3], 1.6 (inactive); in [4] it was -1.25 (inactive); in assay [10] it was 0.94 (inactive); in assay [12] it was 28.5 (active); in assay [13], 29 (active). Also, the z-score is 3.86 (inactive) in assay [14]; 2.24 (inactive) in [15]; 0.497 in [16]; 1.56 (inactive) in assay [17]; -0.266 (inactive) in assay [18]; -1.38 in assay [19]. In addition, in assay [20], the z-score was -0.236.

With `COc1ccc([Si](C)(C)[C@H]2[C@H](CC(=O)N(CCO)Cc3ccccc3)O[C@@]3(C(=O)N(Cc4cccc(N5C(=O)COc6ccccc65)c4)c4ccccc43)[C@@H]2C)cc1`, the composite z-score in assay [1] is 0.223; in assay [5] it was 0.224; in assay [6] it was 0.0566; with Torsin-1A (Homo sapiens) [7], 0.275; in the assay with Torsin-1A (Homo sapiens) [8], 0.493; in assay [9] it was 2.03. In assay [11], this molecule gave a composite z-score of 0.0437. Also, the z-score in assay [2] was -3.26 (inactive); in assay [3] it was 2.61 (inactive); in assay [4], -1.58 (inactive); in assay [10], 2.01 (inactive); in [12] it was 12.7 (active); in assay [13], 2.77 (inactive). The z-score in assay [14] is 0.144 (inactive); in assay [15], 1.28 (inactive); in [16], 0.721; in assay [17] it was 0.0235 (inactive); in [18], 0.789 (inactive); in assay [19], 2.17. Moreover, in assay [20], the z-score was 0.0715.

As to `O=C(NCC(F)(F)F)[C@@H]1c2ccccc2C(=O)N(C2Cc3ccccc3C2)[C@H]1c1ccc(CO)cc1`, the composite z-score in [1] was -0.034; in assay [5], -1.25; in assay [6] it was 0.106; with Torsin-1A (Homo sapiens) [7] it was -0.0578; with Torsin-1A (Homo sapiens) [8], 0.224; in assay [9], -0.875. The same molecule had a composite z-score in [11] of 0.0588. Besides, the z-score in assay [2] was -1.11 (inactive); in assay [3], -0.295 (inactive); in assay [4] it was -1.15 (inactive); in [10] it was 2.43 (inactive); in [12] it was 3.55 (inactive); in [13], -0.483 (inactive). In addition, the z-score is 1.8 (inactive) in [14]; -0.683 (inactive) in assay [15]; 1.14 in assay [16]; 0.207 (inactive) in assay [17]; 1.23 (inactive) in [18]; -1.23 in assay [19]. Moreover, the z-score in assay [20] is 2.25.

As to `C=CCC1(CC=C)C[C@H]2CO[C@H](c3ccc(OC)cc3)N2C1=O`, the composite z-score in assay [1] was -0.125; in assay [5], -0.147; in assay [6], -0.105; with Torsin-1A (Homo sapiens) [7], 0.483; with Torsin-1A (Homo sapiens) [8], 0.862; in assay [9], 0.707. Besides, the composite z-score in assay [11] is -0.0654. For the same molecule, the z-score in assay [2] was -0.15 (inactive); in assay [3], 1.73 (inactive); in [4], -0.473 (inactive); in assay [10], 2.03 (inactive); in assay [12] it was -0.214 (inactive); in assay [13], 0.573 (inactive). Further, the z-score in assay [14] is -0.123 (inactive); in assay [15], 0.503 (inactive); in [16], 0.0446; in assay [17], 0.992 (inactive); in assay [18], 0.181 (inactive); in assay [19], -0.0682. Further, the z-score in assay [20] is 1.12.

For the molecule `O=C1c2ccccc2[C@@]2(Cc3ccccc3N(CC(F)(F)F)C2=O)[C@H](c2ccc(CO)cc2)N1Cc1ccccc1C(F)(F)F`, the composite z-score in [1] was -0.388; in assay [5], -1.04; in assay [6] it was -0.224; with Torsin-1A (Homo sapiens) [7], -1.41; in the assay with Torsin-1A (Homo sapiens) [8], -0.322; in assay [9], -0.643. Also, in assay [11], the composite z-score was -0.23. The z-score in [2] was -1.02 (inactive); in [3], -0.556 (inactive); in assay [4], -1.56 (inactive); in assay [10] it was 1.43 (inactive); in assay [12] it was 0.0937 (inactive); in assay [13], -0.926 (inactive). The z-score in [14] was 0.593 (inactive); in assay [15] it was -1.39 (inactive); in assay [16], 0.936; in assay [17] it was 0.0968 (inactive); in [18], 0.396 (inactive); in assay [19], 1.09. In addition, the z-score in [20] is 1.73.

As for `O=C1c2ccccc2C(=O)c2cc([C@H]3Oc4ccccc4S(=O)(=O)N4CCC[C@@H]34)ccc21`, the composite z-score in assay [1] was -0.0879; in assay [5] it was -0.615; in [6], -0.0079; with Torsin-1A (Homo sapiens) [7], -0.474; in the assay with Torsin-1A (Homo sapiens) [8], -0.122; in assay [9], -0.441. The same molecule displayed a composite z-score in assay [11] of -0.0625. Further, the z-score was -4.31 (inactive) in [2]; 4.29 (inactive) in assay [3]; -1.21 (inactive) in [4]; 3.11 (inactive) in assay [10]; 8.47 (active) in [12]; 0.452 (inactive) in assay [13]. Further, the z-score was 0.544 (inactive) in assay [14]; -1.29 (inactive) in assay [15]; 1.1 in assay [16]; 0.0288 (inactive) in assay [17]; -1.18 (inactive) in [18]; 0.489 in assay [19]. Besides, the z-score in [20] is 0.326.
